The target of test [1] is T1, Aspartate--tRNA(Asp/Asn) ligase (Mycobacterium tuberculosis (strain ATCC 25618 / H37Rv)) (UniProt P9WFW3). Also: in the data most compounds retested in dose-response had high values.
T1 sequence (whole entry): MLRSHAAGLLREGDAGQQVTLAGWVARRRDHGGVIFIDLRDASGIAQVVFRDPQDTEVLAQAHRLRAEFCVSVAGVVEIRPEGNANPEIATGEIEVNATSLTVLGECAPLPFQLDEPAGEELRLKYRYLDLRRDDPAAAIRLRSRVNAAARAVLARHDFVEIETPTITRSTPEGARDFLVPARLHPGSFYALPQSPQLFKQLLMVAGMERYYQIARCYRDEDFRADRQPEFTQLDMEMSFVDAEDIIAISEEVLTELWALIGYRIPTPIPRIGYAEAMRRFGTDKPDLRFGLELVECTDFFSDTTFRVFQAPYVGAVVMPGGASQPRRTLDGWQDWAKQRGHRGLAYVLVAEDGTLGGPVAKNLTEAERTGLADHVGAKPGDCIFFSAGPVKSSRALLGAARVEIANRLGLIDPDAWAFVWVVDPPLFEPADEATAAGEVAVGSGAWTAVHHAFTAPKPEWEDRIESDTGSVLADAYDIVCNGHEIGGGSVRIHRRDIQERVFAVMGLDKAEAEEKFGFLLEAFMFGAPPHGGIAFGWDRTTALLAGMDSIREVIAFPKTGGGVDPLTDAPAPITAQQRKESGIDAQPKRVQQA
Kind of test: Assay for Asp RNA synthetase-1 from Mycobacterium tuberculosis. Type of test: functional. Further details: scale not given: direction of the effect not stated beside the values. The conditions noted are these: 30 µM.

Test [2] addresses Shiga toxin 2 (Escherichia coli O157:H7) (UniProt P09385+P09386). Kind of test: E. coli 0.157:H7 Shiga Toxin SOP - stx2 screening assay. The conditions noted are these: 30 µM. On the set-up: scale not given: direction of the effect not stated beside the values. Type of test: functional.

In the case of `CC(NC(=O)NCCCN(C)S(C)(=O)=O)c1ccncc1` (centres undefined), the Percent Effect in test [1] is -2.98%; in test [2], -9.54%.

With `Cc1cccc(CN2C(=O)CO[C@@H]3CN(CCO)C[C@H]32)c1`, the Percent Effect in test [1] was -4.77%; in test [2], 2.07%.

`CN(C)C(=O)NC1COC2(CCN(Cc3ccccc3)CC2)C1` (centres undefined): the Percent Effect in test [1] is -3.84%; in test [2], -5.12%.

`CN1CCOC(CNC(=O)Cc2ccccc2F)C1` (centres undefined): the figures for the Percent Effect in test [1] and in test [2] were -1.99% and -8.98%, respectively.

Turning to `Cc1nc(CN2CCc3ncnc(-c4ccc(F)cc4)c3CC2)cs1`, the Percent Effect in test [1] is -0.199%; in test [2] it was 5.58%.

Regarding `Cn1nccc1CNC(=O)Nc1cc(C(F)(F)F)c[nH]c1=O`, the Percent Effect in test [1] is 0.5%; in test [2], 21%.

On to `N#Cc1cc(NC(=O)c2ccsc2)ccc1N1CCC(O)CC1`, for which the Percent Effect in test [1] is 3.33%; in test [2], -57.5%.

Take `CN(CCOc1cccc(CNC(=O)C2CC2)c1)C1CCOCC1`: the Percent Effect was -1.13% in test [1] and -0.044% in test [2].

As for `CN(Cc1cccc(F)c1)C(=O)CN1CCCCC1Cn1cncn1` (centres undefined), the Percent Effect in test [1] is 5.47%; in test [2], -9.64%.

For the molecule `Cc1nc(C(=O)N2CCC(Nc3cccnn3)CC2)cs1`, the Percent Effect in test [1] is -7.35%; in test [2], -19.2%.

`Cc1nn(C)c(C)c1C1CCCN1C(=O)c1cc[nH]n1` (centres undefined): the Percent Effect in test [1] was -5.05%; in test [2] it was 11.4%.

With `CCOC(=O)NC(C(=O)NCc1ccc(N2CCCCC2)nc1)C(C)C` (centres undefined), the Percent Effect in test [1] was -3.06%; in test [2], 21.9%.

Consider `CN(C)CCN(Cc1ccc(Cl)cc1)C(=O)c1cc[nH]n1`, for which the values for the Percent Effect in test [1] and in test [2] were -3.79% and 9.32%, respectively.

With `CC(C)c1ncc2c(n1)CN(Cc1nc(-c3cccs3)no1)CC2`, the Percent Effect in test [1] was 0.321%; in test [2], 13.1%.

As to `CCN1CCn2c(C)cnc2C12CCN(C(=O)c1ccc(Cl)cc1)CC2`, the results for the Percent Effect in test [1] and in test [2] were 2.04% and 8.49%, respectively.

`CC(C)Nc1nc(N2CCCC2)nc2c1CN(C(C)C)CC2`: the Percent Effect is 2.18% in test [1] and -118% in test [2].

On to `Cc1nc(CN(C)C2CCN(Cc3ccc4c(c3)OCCO4)C2)no1` (centres undefined), for which the Percent Effect in test [1] was -4.04%; in test [2], 5.87%.

In the case of `CC1CN(CC(=O)NC(=O)NCc2ccccc2)CCO1` (centres undefined), the Percent Effect is -6.29% in test [1] and -0.513% in test [2].

Turning to `Cc1ccc(CCN2CCC(N(C)Cc3noc(C4CC4)n3)C2)cc1` (centres undefined), the Percent Effect is -2.9% in test [1] and -69.9% in test [2].

Regarding `Cc1nc(C)c(CNC(=O)NC(c2nnc3n2CCC3)C(C)C)s1` (centres undefined), the Percent Effect in test [1] was 0.0985%; in test [2], -7.7%.

For `Cc1ccc(CNC(=O)CN2CCCC(Cn3cncn3)C2)s1` (centres undefined), the figures for the Percent Effect in test [1] and in test [2] were -2.78% and -43.9%, respectively.

In the case of `Cc1cnn(CC2CCCN2C(=O)CCc2nc3ccccc3[nH]2)c1` (centres undefined), the Percent Effect was -0.857% in test [1] and -31.6% in test [2].

As for `COCC1c2c(cnn2CC2CCOCC2)CCN1Cc1ccoc1` (centres undefined), the Percent Effect in test [1] was 0.211%; in test [2], -9.29%.

Consider `Cc1nn(C)c(C)c1C1CCCN1CC(=O)NC(C1CC1)C1CC1` (centres undefined), for which the Percent Effect in test [1] is -3.8%; in test [2], -0.393%.

For the molecule `O=C1NCCN1C1CCCN(Cc2nnc(-c3ccc(F)cc3)o2)C1` (centres undefined), the values for the Percent Effect in test [1] and in test [2] were -2.77% and -40.1%, respectively.

In the case of `Cc1csc2c(N3CCC(NCCCc4ccncc4)CC3)ncnc12`, the Percent Effect in test [1] is 8.8%; in test [2], -69.6%.

On to `COc1cc(C)nc(N2CCN(C(=O)c3ccccc3C)CC2)n1`, for which the Percent Effect stood at 6.7% in test [1] and 3.55% in test [2].

On to `CC(=O)Nc1nc(CN2CCCCC2Cn2cccn2)cs1` (centres undefined), for which the Percent Effect in test [1] is 8.39%; in test [2], -4.08%.

In the case of `Cc1cc(C(=O)N2CCCC2c2nnc3n2CCCCC3)no1` (centres undefined), the Percent Effect in test [1] is -2.81%; in test [2], -2.64%.

`Cc1cc(C)nc(N2CCN(C(=O)c3cc(Cl)c[nH]3)CC2)n1`: the Percent Effect is 1.48% in test [1] and -6.42% in test [2].

Take `N#Cc1cn(C2CC2)c(=O)n(CC(O)c2ccc(OC(F)F)cc2)c1=O` (centres undefined): the Percent Effect in test [1] came out at 1.23%; in test [2] it was 14%.

As to `O=C(c1ccc(F)cc1)N1C[C@@H]2OCCN(c3ncccn3)[C@@H]2C1`, the Percent Effect in test [1] was -0.874%; in test [2], -4.11%.

On to `O=C(Cc1ccsc1)N1CCn2cc(CN3CCCC3)nc2C1`, for which the Percent Effect in test [1] is -0.684%; in test [2] it was -12%.

Take `Cc1cccnc1CN1CCC(c2nnc(Cn3cccn3)n2C)CC1`: the Percent Effect in test [1] is -1.2%; in test [2], -18.5%.

Turning to `Cc1ccc2c(c1)CCC21CCN(C(=O)CO)CC1`, the Percent Effect was 5.32% in test [1] and -38.4% in test [2].

Turning to `COCCCNC(=O)CCn1nc(C)c2ccccc21`, the figures for the Percent Effect in test [1] and in test [2] were -2.88% and -11.5%, respectively.

For the molecule `CC(C)CN1CCC2(C=C(C(=O)N3CCCC3)c3ccccc32)CC1`, the Percent Effect in test [1] is 0.582%; in test [2], -8.02%.

`NC(=O)C1CN(C(=O)Nc2ccccc2-c2cccs2)CCO1` (centres undefined): the Percent Effect was -9.88% in test [1] and -14.7% in test [2].

Turning to `O=C(c1ccccn1)N1CCc2c(nc(N3CCCC3)[nH]c2=O)C1`, the results for the Percent Effect in test [1] and in test [2] were -2.28% and -39.9%, respectively.

On to `CC(C)Nc1nc(N2CCOCC2)nc2c1CN(Cc1ccoc1)CC2`, for which the results for the Percent Effect in test [1] and in test [2] were -5.4% and 4.99%, respectively.

With `CNS(=O)(=O)Cc1ccc(CNC(=O)c2cccc(C)n2)cc1`, the results for the Percent Effect in test [1] and in test [2] were -1.85% and -5.04%, respectively.

As for `Cc1occc1C(=O)N1CCC2(CCC2NC(=O)c2ccn(C)c2)CC1` (centres undefined), the Percent Effect is -3.29% in test [1] and 13.8% in test [2].

On to `O=C1NCCN1C1CCN(Cc2nc(-c3ccoc3)no2)CC1`, for which the Percent Effect is -7.34% in test [1] and -21.2% in test [2].

In the case of `CC(Cn1cccn1)NC(=O)Nc1ccc(N(C)C)nc1` (centres undefined), the results for the Percent Effect in test [1] and in test [2] were 1.98% and -47.5%, respectively.

For the molecule `O=S(=O)(C1CC1)N1CCC2(CC1)CC(Oc1cccnc1)CO2` (centres undefined), the results for the Percent Effect in test [1] and in test [2] were 6.21% and -0.225%, respectively.

Consider `CCn1nccc1CNC(=O)NC1CCCCC1`, for which the figures for the Percent Effect in test [1] and in test [2] were 11.6% and -68.7%, respectively.

With `CC(CNC(=O)Nc1cn[nH]c1)N1CCc2ccccc2C1` (centres undefined), the results for the Percent Effect in test [1] and in test [2] were -0.721% and 21.5%, respectively.

The record behind these values is ChEMBL document CHEMBL3988442, “University of Dundee, Small-Polar-MMV Screening Library” (2021).
